The values below come from PubChem BioAssay AID720609 (Broad Institute, 2013).

A short description of this assay: cytotoxicity in HeLa cervical cancer cells – cell-based, CellTiter-Glo ATP luminescence, 8-48 h, dry powder, mechanism study for HRAS target identification, late-stage follow-up (AID 720609).

Results with a measured potency or affinity are listed apart. Activity calls are given as the source filed them.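 The calls were made as follows: active = viability signal falls with a fitted half-maximal concentration at or below a set limit at all three treatment times; inconclusive = treatment times disagree, or a flat partial drop, or poor fit; inactive = inactive at every treatment time.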

For `Cc1onc(C(=O)N2CCN(C(c3ccncc3)c3ccncc3)CC2)c1[N+](=O)[O-]`, the outcome was inactive.
The entry for `CCC(=O)N(c1ccc(OC)c(Cl)c1)C(C(=O)NCCc1ccccc1)c1cccs1` (configuration not stated) is “inactive”.
